Laboratory results: PubChem BioAssay (NCATS)
Inconclusive results are not listed. The source made the active and inactive calls. Calls come from the whole dose curve; as a rule, active = well fitted curve in the direction sought with a large enough effect; inconclusive = small, poorly fitted or top-dose-only effect, or another doubt; inactive = no such curve, though single readings can be large; an effect the other way counts as inactive or inconclusive.

Key:
[1] = qHTS for Hypoxia signaling pathway (HIF-1) agonists against the NCATS CANVASS Library (AID 1347375)
Source text: (§1) Natural products and their derivatives continue to be wellsprings of nascent therapeutic potential. However, many laboratories have limited resources for biological evaluation, leaving their previously isolated or synthesized compounds largely or completely untested. To address this issue, the Canvass library of natural products was assembled (https://tripod.nih.gov/canvass), in collaboration with academic and industry researchers, for quantitative high-throughput screening (qHTS) across a diverse set of cell-based and biochemical assays. The pure (>85% purity by liquid chromatography/mass spectrometry [LC/MS]) Canvass library of 346 natural products were submitted by 45 academic laboratories and companies around the world. We collected pure natural products to circumvent deconvolution and structure elucidation due to time and resource limitations. The library was formatted into 1536-well plates and evaluated in 50 qHTS (in an 11-pnt concentration series) bioassays with broad scope of disease-relevant mechanisms. The resulting data set from 50 different assays was then systematically analyzed to identify overall trends and specific natural products with interesting biological activities. […] The compounds were also tested for auto fluorescence that may interfere with the biological target readout resulting in potential false positives and/or negatives. […]

[2] = 10-beta competent E. coli microbial cell viability qHTS against the NCATS CANVASS Library (AID 1347376); note: series mostly up to about 46 µM
Method in brief: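 Cytotoxicity toward competent E. coli is scored from cellular ATP content via BacTiter-Glo luminescence following overnight compound exposure at 37C, 5% CO2.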

[3] = DH5-alpha competent E. coli microbial cell viability qHTS against the NCATS CANVASS Library (AID 1347377); conditions: outcome: dose series up to 46.1 µM
Method in brief: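 Cell viability of competent DH5-alpha E. coli is scored from ATP content by luminescence. Cells sit overnight at 37C with compound across an 11-point concentration series.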

[4] = qHTS for H2AX Agonists against the NCATS CANVASS Library (AID 1347378);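 note: phospho-H2AX S139 level in CHO-K1 lysates by TR-FRET emission ratio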; note: potency is the fitted concentration of half-maximal effect
Method in brief: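 Following overnight seeding, CHO-K1 cells are incubated with a concentration series of compound for 3 hr at 37C (final DMSO 0.76%). Cells are then lysed, detection antibodies added, and emission ratio 665/620 nm recorded after 24 hr at room temperature.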

[5] = qHTS for Inflammasome Signaling Inhibitors: IL-1-beta AlphaLISA screen against the NCATS CANVASS Library (AID 1347379); conditions: outcome: dose series up to 57.5 µM;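 note: human THP-1 cells primed with LPS then triggered with ATP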
Method in brief: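 Human THP-1 cells were pretreated 1 hr at 37 °C with compounds (up to 57.5 uM final), then stimulated with LPS (250 ng/mL final) and ATP (1.25 mM final). Secreted IL-1B was read by AlphaLISA after 16 hr.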

[6] = qHTS for Antimalaria activity screened against the NCATS CANVASS Library (AID 1347380); note: potency is the fitted concentration of half-maximal effect; nearly all actives have a fitted effect of over 40% in size; conditions: P. falciparum Dd2 growth, SYBR Green fluorescence, 72 h
Method in brief: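 Growth inhibition of asexual erythrocytic P. falciparum Dd2 was quantified by SYBR Green DNA staining. Cultures grew 72 h with compound (11-point series) in hypoxic gas at 37C; lysis and staining lasted 18 h.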

[7] = Inflammasome Signaling qHTS Counterscreen: IL-1-beta AlphaLISA counterscreen against the NCATS CANVASS Library (AID 1347381);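 note: cell-free check with purified IL-1β in medium and no THP-1 cells; series mostly up to about 57 µM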
Method in brief: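 To flag interference with the AlphaLISA read-out, a known amount of purified IL-1-beta (4 pg) replaced cell supernatant. Detection used anti-IL-1-beta acceptor beads, biotinylated antibody and streptavidin donor beads at room temperature.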

[8] = Cytotoxicity qHTS for assessment of Hepg2 cells membrane integrity screened against the NCATS CANVASS Library (AID 1347387)
Method in brief: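 Fluorescence proportional to lysed-cell number, from LDH leaking out of HepG2 cells exposed 5 hr at 37C to 0.59 nM - 46 uM compound (11-point qHTS), is measured after 10 min with CytoTox-ONE.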

[9] = target: Nuclear receptor subfamily 1 group I member 3 (Homo sapiens) (UniProt Q14994); assay: qHTS for Constitutive Androstane Receptor (CAR) Agonist screened against the NCATS CANVASS Library (AID 1347373);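 note: every well also contained 1.5 µM PK11195 alongside the test compound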
Method in brief: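 CAR agonism is scored as CYP2B6-promoter luciferase induction in a double-stable transfected HepG2 line, where 1.5uM PK11195 is included in each well. Compounds were tested over a 24hr exposure.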

[10] = qHTS for Hypoxia signaling pathway (HIF-1) antagonists against the NCATS CANVASS Library (AID 1347374);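 note: HRE-bla ME-180 cells stimulated with cobalt chloride to stabilize HIF-1alpha; series mostly up to about 38 µM; nearly all actives have a fitted effect of over 60% in size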
Source text: as §1, with “The pure (>85% purity by liquid chromatography/mass spectrometry [LC/MS]) Canvass library of 346 natural products were submitted by 45 academic laboratories and companies around the world.” left out
HIF-1 antagonist assay protocol: 1. […] The fluorescence intensity was obtained using the EnVision (PerkinElmer, Shelton, CT) plate reader using a 405 nm excitation, and 460 and 530 nm emission filters. […]

Measured: Potency

Nuclear receptor subfamily 1 group I member 3 (Homo sapiens), sequence (Q14994 whole entry, looked up): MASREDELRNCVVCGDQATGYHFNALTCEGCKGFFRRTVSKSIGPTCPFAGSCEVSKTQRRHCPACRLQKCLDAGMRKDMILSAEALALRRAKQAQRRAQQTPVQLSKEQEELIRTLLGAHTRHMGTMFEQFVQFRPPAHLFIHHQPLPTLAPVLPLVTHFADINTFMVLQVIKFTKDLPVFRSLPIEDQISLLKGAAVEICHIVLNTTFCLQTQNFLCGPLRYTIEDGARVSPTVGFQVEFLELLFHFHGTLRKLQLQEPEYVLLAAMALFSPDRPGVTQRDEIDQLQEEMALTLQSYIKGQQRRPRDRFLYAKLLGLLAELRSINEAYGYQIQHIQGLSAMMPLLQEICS

O=c1cc(-c2ccccc2)oc2c(O)c(O)ccc12
inactive: [1] | [2] | [3] | [5] | [7] | [8]
active: [4] 34400 nM | [6] 6.7 nM

O=C(O)c1cc(O)c(O)c(O)c1
inactive: [9] | [10] | [1] | [2] | [3] | [4] | [5] | [7] | [8]
active: [6] 5.3 nM
